The supplement of paper PMC3616981

Compound: CC(C)c1cccc(C(C)C)c1N1C(=O)c2ccc(O)cc2C1=O
Assay: reporter fold induction vs vehicle; higher = higher reporter activity
Method: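 Attagene multiplexed transcription-factor reporter assay (48 cis response elements and 25 trans nuclear-receptor constructs) treated with 5HPP-33 at 8 concentrations (0.091–200 µM). The response is fold induction of reporter activity relative to vehicle control. Cell line and time not stated in the paper; tested in ToxCast Phase II for this study.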

Row | Target | reporter fold induction (0.091 µM) | reporter fold induction (0.274 µM) | reporter fold induction (0.823 µM) | reporter fold induction (2.469 µM) | reporter fold induction (7.407 µM) | reporter fold induction (22.22 µM) | reporter fold induction (66.67 µM) | reporter fold induction (200 µM)
1 | EGR_CIS | 1.05 | 0.979 | 0.95 | 0.927 | 1.1 | 1.2 | 1.64 | 2.7
2 | RORb_TRANS | 0.758 | 0.955 | 0.81 | 1.32 | 0.966 | 0.625 | 0.434 | 0.342
3 | PXR_TRANS | 1.15 | 2.07 | 3.25 | 4.39 | 3.39 | 3.71 | 3.61 | 1.33
4 | BRE_CIS | 0.993 | 0.878 | 1.14 | 0.967 | 0.938 | 0.934 | 3.36 | 1.05
5 | DR4_LXR_CIS | 1.02 | 0.906 | 1 | 1.02 | 0.88 | 0.462 | 0.424 | 0.478
